Assay results: PubChem BioAssay AID1159580 (chemical genetic matrix, 2015)
“And” between values parts separate entries of the source, which are not always exact repeats. Equal values may be shown once. In all, about 5,500 compounds went through this assay and about 2,000 (36%) were called active. Roughly 18% stayed inconclusive and do not appear here. No stated cut-off is given here; in the data, active means normalized growth mostly below about 0.91 (no sharp cut-off); inconclusive means no clear call, values can overlap the other calls; inactive means mostly above about 0.92. The list shows a part of the results.

Test: chemical genetic growth profiling, strain panel (AID 1159580);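 further: tested at 20 µM; growth read once vehicle control cultures reached saturation at 30 °C; 1 = growth at the plate median or of vehicle wells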
Conditions: growth OD
[1] = S. cerevisiae deletion strains, locus YAL013W, strain DEP1, stronger effect = lower value
[2] = S. cerevisiae deletion strains, locus YBR229C, strain ROT2, stronger effect = lower value
[3] = S. cerevisiae deletion strains, locus YDL101C, strain DUN1, stronger effect = lower value
[4] = S. cerevisiae deletion strains, locus YDR150W, strain NUM1, stronger effect = lower value
[5] = S. cerevisiae deletion strains, locus YEL061C, strain CIN8, stronger effect = lower value
[6] = S. cerevisiae deletion strains, locus YGR078C, strain PAC10, stronger effect = lower value
[7] = S. cerevisiae deletion strains, locus YHR030C, strain SLT2, stronger effect = lower value
[8] = S. cerevisiae deletion strains, locus YHR087W, strain rtc3, stronger effect = lower value
[9] = S. cerevisiae deletion strains, locus YJL187C, strain SWE1, stronger effect = lower value
[10] = S. cerevisiae deletion strains, locus YJR043C, strain POL32, stronger effect = lower value
[11] = S. cerevisiae deletion strains, locus YJR075W, strain HOC1, stronger effect = lower value
[12] = S. cerevisiae deletion strains, locus YLR039C, strain RIC1, stronger effect = lower value
[13] = S. cerevisiae deletion strains, locus YLR058C, strain SHM2 (second series), stronger effect = lower value
[14] = S. cerevisiae deletion strains, locus YLR085C, strain ARP6, stronger effect = lower value
[15] = S. cerevisiae deletion strains, locus YLR262C, strain YPT6, stronger effect = lower value
[16] = S. cerevisiae deletion strains, locus YML094W, strain GIM5, stronger effect = lower value
[17] = S. cerevisiae deletion strains, locus YMR219W, strain ESC1, stronger effect = lower value
[18] = S. cerevisiae deletion strains, locus YMR263W, strain SAP30, stronger effect = lower value
[19] = S. cerevisiae deletion strains, locus YNL153C, strain GIM3, stronger effect = lower value
[20] = S. cerevisiae deletion strains, locus YNL298W, strain CLA4 (second series), stronger effect = lower value
[21] = S. cerevisiae deletion strains, locus YNL322C, strain KRE1, stronger effect = lower value
[22] = S. cerevisiae deletion strains, locus YNR030W, strain Alg12, stronger effect = lower value
[23] = S. cerevisiae deletion strains, locus YPL055C, strain LGE1, stronger effect = lower value
[24] = S. cerevisiae deletion strains, locus YPL241C, strain CIN2, stronger effect = lower value
[25] = S. cerevisiae deletion strains, locus YPR135W, strain CTF4, stronger effect = lower value
[26] = S. cerevisiae strains, strain wild type, stronger effect = lower value
[27] = S. cerevisiae deletion strains, locus YGR052W, strain FMP48, stronger effect = lower value
[28] = S. cerevisiae deletion strains, locus YGR229C, strain SMI1, stronger effect = lower value
[29] = S. cerevisiae deletion strains, locus YHR079C, strain IRE1, stronger effect = lower value
[30] = S. cerevisiae deletion strains, locus YHR082C, strain KSP1, stronger effect = lower value
[31] = S. cerevisiae deletion strains, locus YJL095W, strain BCK1, stronger effect = lower value
[32] = S. cerevisiae deletion strains, locus YJR066W, strain TOR1, stronger effect = lower value
[33] = S. cerevisiae deletion strains, locus YKL203C, strain TOR2, stronger effect = lower value
[34] = S. cerevisiae deletion strains, locus YLR113W, strain HOG1, stronger effect = lower value
[35] = S. cerevisiae deletion strains, locus YNL128W, strain TEP1, stronger effect = lower value
[36] = S. cerevisiae deletion strains, locus YNL183C, strain NPR1, stronger effect = lower value
[37] = S. cerevisiae deletion strains, locus YNL207W, strain RIO2, stronger effect = lower value
[38] = S. cerevisiae deletion strains, locus YOR119C, strain RIO1, stronger effect = lower value
[39] = S. cerevisiae deletion strains, locus YOR231W, strain MKK1, stronger effect = lower value
[40] = S. cerevisiae deletion strains, locus YPL256C, strain CLN2, stronger effect = lower value
[41] = S. cerevisiae deletion strains, locus YDL134C, strain PPH21, stronger effect = lower value
[42] = S. cerevisiae deletion strains, locus YMR307W, strain GAS1, stronger effect = lower value

Measured: normalized growth

COc1cccc(NC(=S)NCc2ccco2)c1
inactive: [1] 0.979 | [2] 0.99 | [3] 1.03 | [4] 1.04 | [5] 0.979 | [6] 1.01 | [7] 0.88 | [8] 0.977 | [9] 0.984 | [10] 1.01 | [11] 1 | [12] 0.976 | [13] 0.984 | [14] 0.884 | [15] 0.97 | [16] 0.963 | [17] 0.992 | [18] 1.04 | [19] 1 | [20] 1.01 | [21] 0.994 | [22] 0.986 | [23] 0.976 | [24] 0.97 | [25] 0.956 | [26] 0.996

CC(NC(=S)Nc1ccc(Oc2ccc(Cl)cc2)cc1)c1ccccc1 (configuration not stated)
active: [12] 0.78
0.924 (inactive) and 0.84 (active): [7]
inactive: [1] 0.973 | S. cerevisiae deletion strains, locus YAR019C, strain CDC15, stronger effect = lower value 0.952 | S. cerevisiae deletion strains, locus YBL105C, strain PKC1, stronger effect = lower value 0.965 | S. cerevisiae deletion strains, locus YBR135W, strain CKS1, stronger effect = lower value 0.956 | S. cerevisiae deletion strains, locus YBR136W, strain MEC1, stronger effect = lower value 0.968 | S. cerevisiae deletion strains, locus YBR160W, strain CDC28, stronger effect = lower value 0.976 | [2] 0.983 | S. cerevisiae deletion strains, locus YCL061C, strain MRC1, stronger effect = lower value 0.983 | S. cerevisiae deletion strains, locus YDL017W, strain CDC7, stronger effect = lower value 0.979 | S. cerevisiae deletion strains, locus YDL028C, strain MPS1, stronger effect = lower value 0.971 | [3] 0.978 and 0.974 | S. cerevisiae deletion strains, locus YDL108W, strain KIN28, stronger effect = lower value 0.965 | S. cerevisiae deletion strains, locus YDL132W, strain cdc53, stronger effect = lower value 0.964 | S. cerevisiae deletion strains, locus YDL214C, strain PRR2, stronger effect = lower value 0.94 | S. cerevisiae deletion strains, locus YDR052C, strain DBF4, stronger effect = lower value 0.955 | S. cerevisiae deletion strains, locus YDR054C, strain cdc34, stronger effect = lower value 0.965 | [4] 0.97 | S. cerevisiae deletion strains, locus YDR226W, strain ADK1, stronger effect = lower value 0.953 | S. cerevisiae deletion strains, locus YDR477W, strain SNF1, stronger effect = lower value 0.937 | [5] 0.961 | S. cerevisiae deletion strains, locus YER123W, strain YCK3, stronger effect = lower value 0.909 | S. cerevisiae deletion strains, locus YER133W, strain GLC7, stronger effect = lower value 0.941 | S. cerevisiae deletion strains, locus YFL009W, strain cdc4, stronger effect = lower value 0.958 | S. cerevisiae deletion strains, locus YFL029C, strain CAK1, stronger effect = lower value 0.941 | S. cerevisiae deletion strains, locus YFR003C, strain YPI1, stronger effect = lower value 0.961 | S. cerevisiae deletion strains, locus YFR019W, strain FAB1, stronger effect = lower value 0.96 | S. cerevisiae deletion strains, locus YFR028C, strain CDC14, stronger effect = lower value 0.946 | S. cerevisiae deletion strains, locus YGR040W, strain KSS1, stronger effect = lower value 0.922 | [27] 1.08 | [6] 0.995 | S. cerevisiae deletion strains, locus YGR092W, strain DBF2, stronger effect = lower value 0.947 | [28] 0.975 | [29] 0.97 | [30] 1.02 | [8] 0.988 | S. cerevisiae deletion strains, locus YHR205W, strain SCH9, stronger effect = lower value 0.954 | S. cerevisiae deletion strains, locus YIL147C, strain SLN1, stronger effect = lower value 0.96 | [31] 0.932 | S. cerevisiae deletion strains, locus YJL128C, strain PBS2, stronger effect = lower value 0.918 | S. cerevisiae deletion strains, locus YJL157C, strain FAR1, stronger effect = lower value 0.927 | [9] 0.987 | S. cerevisiae deletion strains, locus YJR016C, strain ILV3, stronger effect = lower value 0.961 | [10] 0.998 | S. cerevisiae deletion strains, locus YJR066W, strain TOR1 (second series), stronger effect = lower value 0.933 | [32] 0.981 | [11] 1.01 | S. cerevisiae deletion strains, locus YKL048C, strain ELM1, stronger effect = lower value 0.965 | S. cerevisiae deletion strains, locus YKL067W, strain YNK1, stronger effect = lower value 0.916 | S. cerevisiae deletion strains, locus YKL101W, strain HSL1, stronger effect = lower value 0.949 | S. cerevisiae deletion strains, locus YKL193C, strain SDS22, stronger effect = lower value 0.958 | [33] 1.01 | [13] 0.988 | [14] 0.875 | [34] 0.923 | S. cerevisiae deletion strains, locus YLR133W, strain CKI1, stronger effect = lower value 0.932 | [15] 0.871 | S. cerevisiae deletion strains, locus YLR403W, strain SFP1, stronger effect = lower value 0.962 | S. cerevisiae deletion strains, locus YML070W, strain DAK1, stronger effect = lower value 0.924 | [16] 0.905 | S. cerevisiae deletion strains, locus YMR001C, strain CDC5, stronger effect = lower value 0.968 | S. cerevisiae deletion strains, locus YMR205C, strain PFK2 (second series), stronger effect = lower value 0.951 | [17] 0.99 | [18] 0.971 | S. cerevisiae deletion strains, locus YMR277W, strain FCP1, stronger effect = lower value 0.96 | S. cerevisiae deletion strains, locus YNL006W, strain LST8, stronger effect = lower value 0.965 | S. cerevisiae deletion strains, locus YNL020C, strain ARK1, stronger effect = lower value 0.911 | [35] 0.964 | [19] 0.985 | S. cerevisiae deletion strains, locus YNL161W, strain CBK1, stronger effect = lower value 0.973 | [36] 0.955 | [37] 0.959 | S. cerevisiae deletion strains, locus YNL222W, strain SSU72, stronger effect = lower value 0.965 | [20] 0.918 | S. cerevisiae deletion strains, locus YNL307C, strain MCK1 (second series), stronger effect = lower value 0.906 | [21] 1 | [22] 0.944 | S. cerevisiae deletion strains, locus YOL078W, strain AVO1, stronger effect = lower value 0.954 | S. cerevisiae deletion strains, locus YOL136C, strain PFK27, stronger effect = lower value 0.929 | S. cerevisiae deletion strains, locus YOR061W, strain CKA2, stronger effect = lower value 0.941 | [38] 1.04 | [39] 1.01 | S. cerevisiae deletion strains, locus YOR329C, strain SCD5, stronger effect = lower value 0.976 | S. cerevisiae deletion strains, locus YPL031C, strain PHO85, stronger effect = lower value 0.93 | [23] 0.905 | S. cerevisiae deletion strains, locus YPL153C, strain RAD53, stronger effect = lower value 0.937 | S. cerevisiae deletion strains, locus YPL204W, strain HRR25, stronger effect = lower value 0.899 | S. cerevisiae deletion strains, locus YPL209C, strain IPL1, stronger effect = lower value 0.967 | [24] 0.93 | [40] 0.915 | S. cerevisiae deletion strains, locus YPR025C, strain CCL1, stronger effect = lower value 0.961 | S. cerevisiae deletion strains, locus YPR106W, strain ISR1, stronger effect = lower value 0.949 | S. cerevisiae deletion strains, locus YPR111W, strain DBF20, stronger effect = lower value 1.01 | [25] 0.97 | S. cerevisiae deletion strains, strain NNK1, stronger effect = lower value 0.964 | S. cerevisiae deletion strains, strain TSCII, stronger effect = lower value 0.954

CCN(C(=S)Nc1ccc(OC)cc1)c1ccccc1
inactive: [1] 1 | [2] 1.02 | [3] 1.01 | [41] 1.01 | [4] 0.917 | [5] 1 | [6] 0.989 | [7] 1.12 | [8] 1.01 | [9] 1.01 | [10] 1.01 | [11] 1 | S. cerevisiae deletion strains, locus YKL190W, strain CNB1, stronger effect = lower value 1.02 | [12] 0.921 | [13] 1.03 | [14] 0.976 | [15] 0.985 | [16] 1 | [17] 1.02 | [18] 1.01 | [19] 0.988 | [20] 0.99 | [21] 1.02 | [22] 0.992 | [23] 0.89 | [24] 0.999 | [25] 0.884

S=C(NCc1ccco1)Nc1ccc(Oc2ccc(Cl)cc2)cc1
0.247 (active) and 1.07 (inactive): [7]
active: [2] 0.868 | [5] 0.723 | [6] 0.915 | [9] 0.923 | [12] 0.41 | [14] 0.355 | [15] 0.463 | [16] 0.703 | [18] 0.85 | [42] 0.364 | [35] 0.887 | [20] 0.652 | [22] 0.544 | [23] 0.641 | [24] 0.361 | [40] 1.27 [resistant] | [25] 0.505 | [26] 0.883
inactive: [1] 0.937 | [3] 0.933 | [4] 0.863 | [27] 1.04 | [28] 0.987 | [29] 1.07 | [30] 1.14 | [8] 0.919 | [31] 0.948 | [10] 0.926 | [32] 1.13 | [11] 0.95 | S. cerevisiae deletion strains, locus YKL171W, strain NNK1, stronger effect = lower value 1.06 | [33] 1.04 | [13] 0.979 | [34] 1.11 | [17] 0.97 | [19] 0.936 | [36] 1.04 | [37] 1.02 | [21] 0.998 | [38] 1 | [39] 0.944

CCC(=O)Oc1ccc(NC(=S)NCCCO)cc1
inactive: [1] 1 | [2] 1 | [3] 0.998 | [41] 0.992 | [4] 1 | [5] 1.01 | [6] 1 | [28] 1 | [7] 1.05 | [8] 0.999 | [9] 1 | [10] 1 | [11] 1.01 | [12] 0.996 | [13] 1 | [14] 1.04 | [15] 1 | [16] 1.04 | [17] 1 | [18] 1.01 | [42] 1.04 | [19] 1.01 | [20] 1.01 | [21] 1.01 | [22] 1.02 | S. cerevisiae deletion strains, locus YOL006C, strain TOP1, stronger effect = lower value 1.01 | [23] 1.01 | [24] 1.04 | [25] 1.22 | [26] 0.993
